Assay outcomes deposited in PubChem by several laboratories.
Mcl1-Noxa inh: Mcl-1/Noxa binding inhibitors, primary screen, biochemical, TR-FRET, 1536-well; Induced myeloid leukemia cell differentiation protein Mcl-1 (Homo sapiens), Q07820; TR-FRET Mcl-1/Noxa peptide binding, 2 h; inhibition, % at 21.7 µM; hit rate 1.5% among 220,000;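 active = compounds that cut the protein-peptide binding signal by more than 50% relative to plate controls in a single-dose test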;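 note: His-tagged Mcl-1 with rhodamine Noxa BH3 peptide and terbium anti-His antibody; 0% = Mcl-1 plus Noxa peptide wells and 100% = peptide-only wells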
Hck Nef HTS: inhibitors of Nef-activated human Hck kinase, primary screen, biochemical, Z-Lyte FRET, 384-well, Hck-YEEI; Tyrosine-protein kinase HCK (Homo sapiens), P08631; Recombinant Hck-YEEI plus Nef, Z-Lyte FRET kinase assay; inhibition, % at 20 µM; hit rate 0.68% among 220,000; AID 463187, 2010;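 active = Hck-Nef kinase inhibition above about 50%, limit read from the data; inactive = inhibition below that limit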;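 note: 0% = DMSO with Hck plus Nef and 100% = Hck alone without Nef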
Target sequence (P08631 whole entry, looked up): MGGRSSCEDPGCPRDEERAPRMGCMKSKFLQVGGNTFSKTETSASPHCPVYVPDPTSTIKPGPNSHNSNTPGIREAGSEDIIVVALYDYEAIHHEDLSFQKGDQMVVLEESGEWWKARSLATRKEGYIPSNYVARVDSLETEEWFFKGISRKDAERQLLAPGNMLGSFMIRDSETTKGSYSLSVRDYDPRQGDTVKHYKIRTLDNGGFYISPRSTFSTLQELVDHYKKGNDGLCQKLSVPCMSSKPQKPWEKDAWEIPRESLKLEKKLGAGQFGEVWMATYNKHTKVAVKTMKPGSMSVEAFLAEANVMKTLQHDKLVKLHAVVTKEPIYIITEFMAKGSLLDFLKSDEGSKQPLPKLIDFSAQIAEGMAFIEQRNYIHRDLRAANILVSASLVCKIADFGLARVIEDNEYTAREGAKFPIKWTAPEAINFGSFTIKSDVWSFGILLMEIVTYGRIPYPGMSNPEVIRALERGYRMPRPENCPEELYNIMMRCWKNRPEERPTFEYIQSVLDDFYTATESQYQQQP
Mcl1 Bid PPI: Mcl-1/Bid binding inhibitors, primary screen, biochemical, TR-FRET, 1536-well. AID 1021, 2008. inhibition, % at 21.7 µM. hit rate 0.97% among 220,000. Induced myeloid leukemia cell differentiation protein Mcl-1 (Homo sapiens), Q07820. TR-FRET Mcl-1/Bid-Dy647 peptide binding;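 active = compounds that cut the binding signal by more than half at the single screening dose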;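 note: His-tagged Mcl-1 with europium anti-His antibody binding Bid BH3 peptide; 0% = Mcl-1 plus peptide wells and 100% = peptide-only wells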
Mcl-1 Bim block: inhibitors of Bim peptide binding to Mcl-1, primary screen, biochemical, bead-based flow cytometry, multiplex. hit rate 0.1% among 190,000. inhibition, % at 10 µM. Induced myeloid leukemia cell differentiation protein Mcl-1 (Homo sapiens), Q07820. Bim peptide-Mcl-1 binding; in the data active = inhibition above about 40%;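 note: 0% = no compound tracer wells and 100% = peptide blocker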
eIF4E-4G inh: eIF4E–eIF4G protein interaction inhibitors, primary screen, biochemical, uHTS, TR-FRET, eIF4GI fragment; AID 782, 2007; TR-FRET eIF4E-eIF4GI(517-606) binding, 2 h; inhibition, % at 21.7 µM; Eukaryotic translation initiation factor 4E (Mus musculus) + Eukaryotic translation …; hit rate 0.37% among 220,000;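 active = inhibition above about 30%, limit read from the data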;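 note: 0% = full FRET control wells and 100% = background wells lacking eIF4GI fragment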
14-3-3 Bad PPI: inhibitors of 14-3-3 zeta/Bad binding, primary screen, biochemical, TR-FRET, bovine 14-3-3 zeta. 14-3-3 protein zeta/delta (Bos taurus), P63103. TR-FRET 14-3-3zeta/Dy647-pBad peptide displacement, 1 h. inhibition, % at 21.7 µM. hit rate 0.71% among 220,000;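 active = inhibition above about 70%, limit read from the data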;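 note: 0% = full 14-3-3 plus peptide FRET controls and 100% = background without 14-3-3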
An asterisk follows results filed as active; · = no result given. Sampled rows, rich in hits. Any-hit rate of the full collection: about 3.5%.

SMILES | Mcl1-Noxa inh | Hck Nef HTS | Mcl1 Bid PPI | Mcl-1 Bim block | eIF4E-4G inh | 14-3-3 Bad PPI
Cc1cc(C)nc(N(C#N)Cc2cccc(Cl)c2)n1 | 5.5 | 20.2 | -18.1 | -2.0 | -4.0 | -1.8
Cc1onc(-c2ccc(Cl)cc2)c1-c1ccnc(SCC(=O)Nc2ccc(C(C)C)cc2)n1 | -11.8 | -8.4 | -12.7 | · | -1.5 | 10.9
O=C1CCCS(=O)(=O)c2ccccc21 | -4.9 | -7.9 | -30.3 | 2.0 | 0.7 | -3.6
CC(C)NC(=O)C1CCCN(S(=O)(=O)c2ccc(-n3cnnn3)cc2)C1 (stereo not drawn) | -12.2 | 2.8 | 98.3* | -2.0 | -2.1 | -7.1
CCOC(=O)C1(Cc2cccc(OC)c2)CCN(Cc2cc(OC)ccc2OC)CC1 | 8.8 | 5.7 | -18.8 | 1.0 | 1.7 | 80.2*
CCC1CCCCN1C(=O)Cn1nc([N+](=O)[O-])c(Cl)c1C (stereo not drawn) | 5.8 | -14.7 | 8.7 | 0.0 | -2.2 | 14.4
COc1ccc2nc(SCC(=O)Nc3c(C)cccc3C)[nH]c2c1 | 29.5 | -2.0 | -1.8 | 2.0 | -0.9 | 0.8
Cc1nc(C)c(C(=O)NCCC(c2ccccc2)c2ccccc2)o1 | 13.8 | 4.3 | -22.3 | -6.0 | -0.1 | 92.3*
COc1ccc(CN2CCN(S(=O)(=O)c3ccc(NC(C)=O)cc3)CC2)cc1 | 11.7 | 9.6 | 44.5 | · | -10.4 | 43.8
CCc1c(C)sc(NC(=O)c2ccccc2[N+](=O)[O-])c1C(N)=O | 23.4 | 0.2 | -16.9 | -4.0 | -6.0 | -11.4
O=C(Nc1ccccn1)c1ccc([N+](=O)[O-])cc1Cl | 2.5 | 1.3 | 94.2* | -3.0 | 2.4 | 3.9
O=C1c2ccccc2C(=O)C1c1ccnc2ccccc12 | 30.9 | 10.2 | 14.1 | 2.0 | -14.7 | 62.4
O=C(O)CCCCCN1C(=O)/C(=C\c2ccc(-c3ccc(Cl)cc3)o2)SC1=S | 105.2* | 46.9 | 89.7* | · | 24.4 | 70.6*
Cc1occc1C(=O)N/N=C/C1=C(N2CCOCC2)C(=C\c2ccc(Cl)cc2)/CC1 | 8.3 | 2.7 | -68.7 | -3.0 | 5.5 | -3.2
COc1ccccc1CCc1nnc(CCC(=O)NCCCOc2cccnc2)o1 | -0.9 | 0.7 | -22.8 | -1.0 | 2.7 | -15.8
C=CCc1ccc(OCCCN2CCCC(C)C2)c(OC)c1 (stereo not drawn) | 12.3 | 0.7 | 59.0* | -4.0 | 1.3 | 38.1
O=C(NC1CCC(O)CC1)c1cc(-c2ccco2)nc2ccccc12 (stereo not drawn) | 54.5* | 45.6 | -43.2 | 0.0 | 40.4* | 12.2
COc1ccc(-c2nn(-c3ccccc3)cc2/C=N/Nc2ccc(S(N)(=O)=O)cc2[N+](=O)[O-])cc1OC | 51.3* | 41.4 | -57.2 | 0.0 | -9.1 | 21.6
CCCCN(CC)C(=O)c1cc2cc3ccc(OC)cc3nc2o1 | 2.6 | -1.0 | -16.5 | -2.0 | 3.8 | 1.4
Cc1noc(C)c1S(=O)(=O)Nc1ccc(C(=O)NC2CCCCC2C)cc1 (stereo not drawn) | -2.7 | -0.2 | -17.6 | 0.0 | 0.6 | 85.1*
COc1cc(NC(=S)N2CCCCC2C)cc(OC)c1OC (stereo not drawn) | 7.6 | 25.0 | -27.4 | 26.0 | 2.6 | -9.5
CCOC(=O)c1c(C)[nH]c(C(=O)COC(=O)c2ccc(O)cc2)c1C | -30.8 | 10.8 | -4.5 | · | 2.5 | 81.6*
COc1cc(C2C3=C(Nc4nc(N)[nH]c(=O)c42)c2ccccc2C3=O)ccc1O (stereo not drawn) | 90.1* | 32.5 | -104.1 | · | 0.8 | 5.3
CCCCc1ccc(NC(=O)N2CCNC(=O)C2CC(=O)Nc2ccsc2C(=O)OC)cc1 (stereo not drawn) | -8.9 | 6.1 | -17.8 | · | 1.9 | 1.1
CCOC(=O)c1c(CSc2nc(C)cc(C)c2C#N)n(C)c2cc(Br)c(OC(C)=O)cc12 | -15.9 | 1.1 | -32.7 | -3.0 | 5.0 | -24.5
O=C(O)CCCC(=O)Nc1cccc(C(=O)Nc2ccccc2C(=O)O)c1 | 28.5 | 1.7 | 81.7* | 0.0 | -0.6 | 65.5
O=C(CN1CCN(Cc2ccccc2)C1=O)NCc1ccc(Cl)cc1 | -14.9 | -0.3 | -33.4 | -2.0 | -3.0 | -3.5
O=C(N/N=C/c1ccc([N+](=O)[O-])o1)c1cc2ccccc2o1 | 6.0 | 13.9 | -34.8 | · | 1.2 | 3.3
